# Measurements taken from PubChem BioAssay (EPA / NIEHS).
# Results filed as inconclusive are left out. The source made the active and inactive calls. The calls were made as follows, unless noted: active = hit-call score of the fitted dose curve at least 0.9, where 1 is the maximum; inactive = score below 0.9.
# Experiments:
# [1] = CCTE_Shafer_MEA_acute_spike_number: CCTE's Neural Acute Assay for Total Number of Spikes, Shafer Lab (AID 2284008)
# Outline: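 Cortical neurons from rat, matured to DIV 13 or 15 on microelectrode arrays, are recorded at 37 C before and during 40-min exposure to 0.03-40 uM compound. Wells need >/= 10 active electrodes.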
# [2] = CCTE_Shafer_MEA_acute_firing_rate_mean: CCTE's Neural Acute Assay for Mean Firing Rate, Shafer Lab (AID 2284009);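 also: analyzed for loss of signal so actives lower firing rate relative to DMSO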
# Outline: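 Spontaneous spiking of primary rat cortical networks, DIV 13/15, 37 C. Compound 0.03-40 uM, n ≥3 wells; 40 min baseline vs 40 min treated. Endpoint fitted in loss-of-signal direction against DMSO.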
# [3] = CCTE_Harrill_HTTr_Viability_MCF7: CCTE's 6-hour Cell Viability Assessment for the High-Throughput Transcriptomics (HTTr) Platform, in MCF-7 cells cultured in DMEM + 10% fetal bovine serum, Harrill Lab (AID 2284010)
# Outline: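 PI exclusion, high-content imaging; 8-pt dilution series, 6 h exposure; bidirectional fit vs DMSO (neg. ctrl/baseline); gain of signal = loss of membrane integrity.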
# [4] = CCTE_Harrill_HTTr_Apoptosis_MCF7: CCTE's 6-hour Apoptosis Assessment for the High-Throughput Transcriptomics (HTTr) Platform, in MCF-7 cells cultured in DMEM + 10% fetal bovine serum, Harrill Lab (AID 2284011)
# Outline: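 Cells are dosed with test chemicals at eight concentrations and imaged 6 hours later for caspase-3/7 activity using a green fluorogenic detection reagent. Activity is fitted in both directions against DMSO controls.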
# [5] = CCTE_Harrill_HTTr_CellCount_MCF7: CCTE's Cell Proliferation Assessment for the High-Throughput Transcriptomics (HTTr) Platform, Harrill Lab (AID 2284012; active = hit-call score of the fitted dose curve at least 0.9, where 1 is the maximum;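 also: count of Hoechst-stained nuclei per well by high-content imaging in MCF-7 cells; cells exposed to compound for six hours; intended direction is loss of nuclei count meaning fewer cells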)
# Outline: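 Readout: Hoechst nuclear count by high-content imaging. MCF-7, 8-point dilution series, 6 h exposure. Bidirectional fit vs DMSO baseline.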
# [6] = CCTE_Shafer_MEA_acute_burst_number: CCTE's Neural Acute Assay for Single-Electrode Bursts, Shafer Lab (AID 2284013)
# Outline: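 Burst totals were derived with adaptive spike detection (8x rms threshold) on filtered signals from rat cortical cultures; change relative to pre-treatment baseline after 40-min compound exposure (0.03-40 uM) was fitted in the negative direction against DMSO.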
# [7] = CCTE_Shafer_MEA_acute_burst_duration_mean: CCTE's Neural Acute Assay for Mean Burst Duration, Shafer Lab (AID 2284014);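 also: hits are decreases in mean burst duration relative to DMSO controls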
# Outline: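 Acute exposure of mature rat cortical networks (DIV 13 or 15) grown on microelectrode arrays to 0.03-40 uM compound. Mean burst duration compared with the 40-min pre-dose baseline over a 40-min post-dose recording at 37 C.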
# [8] = CCTE_Shafer_MEA_acute_per_burst_spike_number_mean: CCTE's Neural Acute Assay for Average Number of Spikes Per Burst, Shafer Lab (AID 2284015);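 also: hits are decreases in mean spikes per burst versus baseline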
# Outline: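 Read-out: percent change in mean spikes per burst, each well's post-exposure 40-min recording versus its own 40-min baseline. Rat cortical cultures, DIV 13 or 15, compounds 0.03-40 uM; DMSO is negative control, loss-of-signal fitting.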
# [9] = CCTE_Shafer_MEA_acute_interburst_interval_mean: CCTE's Neural Acute Assay for Mean Interburst Interval, Shafer Lab (AID 2284016);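 also: percent change of mean interburst interval versus each well's own pre-dose baseline; curves fitted for decrease in interburst interval relative to DMSO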
# Outline: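 Rat cortical cultures, DIV 13/15; 20 min equilibration, 40 min baseline, compound 0.03-40 uM, 40 min re-recording, 37 C. Spikes detected at 8x rms noise (300-5000 Hz band-pass). Endpoint: % change in interburst interval, fitted in loss direction vs DMSO.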
# [10] = CCTE_Shafer_MEA_acute_burst_percentage_mean: CCTE's Neural Acute Assay for Percentage of Spikes in a Burst, Shafer Lab (AID 2284017)
# Outline: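 Rat cortical cultures, DIV 13/15, 37 C. Spikes detected at 8x rms noise (300-5000 Hz band-pass). Burst spikes/total spikes averaged across electrodes per well; % change post- vs pre-treatment (40 min each), loss-of-signal fit vs DMSO.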
# [11] = CCTE_Shafer_MEA_acute_burst_percentage_std: CCTE's Neural Acute Assay for Standard Deviation of Burst Percentage, Shafer Lab (AID 2284018);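 also: fitted in the negative direction so actives lower burst percentage SD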
# Outline: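 Primary rat cortical neurons on 16-electrode MEA wells were recorded 40 min at baseline (DIV 13 or 15), then 40 min after compound (0.03-40 uM), at 37 C. Well value is SD across electrodes of spikes-in-bursts/total spikes; endpoint is percent change, DMSO-referenced.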
# [12] = CCTE_Shafer_MEA_acute_per_network_burst_spike_number_mean: CCTE's Neural Acute Assay for Average Number of Spikes in a Network Burst, Shafer Lab (AID 2284019);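 also: curve fitted for loss of signal so actives reduce spikes per network burst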
# Outline: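 Acute exposure of rat primary cortical networks (DIV 13/15) on MEAs; adaptive spike detection at 8x rms noise, 37 C. Percent change in spikes per network burst after 40 min with compound (0.03-40 uM), negative direction vs DMSO.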
# [13] = CCTE_Shafer_MEA_acute_per_network_burst_spike_number_std: CCTE's Neural Acute Assay for Standard Deviation of Number of Spikes in a Network Burst, Shafer Lab (AID 2284020);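 also: fitted for decrease in spike-number SD versus DMSO so actives lower it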
# Outline: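 Acute MEA exposure, rat cortical neurons, 0.03-40 uM. Per-well % change versus own baseline; DMSO as negative control.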
# [14] = CCTE_Shafer_MEA_acute_per_network_burst_electrodes_number_mean: CCTE's Neural Acute Assay for Mean Number of Electrodes in a Network Burst, Shafer Lab (AID 2284021);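 also: curves fitted for decreases only so hits reduce electrodes per burst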
# Outline: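 Cultures of rat cortex neurons were exposed on DIV 13 or 15 to compounds at 0.03-40 uM in at least three wells each. Activity over 40 min before and 40 min after exposure at 37 C gave the percent change in electrodes per network burst.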
# [15] = CCTE_Shafer_MEA_acute_network_burst_percentage: CCTE's Neural Acute Assay for Percentage of Network Bursts, Shafer Lab (AID 2284022);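 also: curves fitted for loss so actives lower network burst percentage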
# Outline: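 Cortical neurons from rat were grown over microelectrode arrays and used on day 13 or 15 in vitro. Wells with at least 10 active electrodes received test chemical at 0.03-40 uM. Activity during 40 min of exposure was compared with the preceding 40-min baseline.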
# [16] = CCTE_Shafer_MEA_acute_cross_correlation_area: CCTE's Neural Acute Assay for Area of Cross Correlation, Shafer Lab (AID 2284024);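 also: rat primary cortical neuron networks on 48-well MEA at DIV 13 or 15 with 40 min exposure; area under pooled inter-electrode spike cross-correlation near zero lag as percent change from own baseline; curves fitted for loss of cross-correlation area so actives lower synchrony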
# Outline: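 Acute exposure of mature rat cortical networks (day 13 or 15 post-plating) to 0.03-40 uM compound. Spontaneous spiking on MEA, 40 min pre- and post-dose at 37 C.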
# [17] = CCTE_Shafer_MEA_acute_cross_correlation_HWHM: CCTE's Neural Acute Assay for Cross Correlation at Half Width at Half Maximum, Shafer Lab (AID 2284026);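 also: spontaneous network firing of rat primary cortical neurons on multiwell microelectrode arrays; percent change per well from pre-dose baseline in spike cross-correlogram half width; hits are a decrease in cross-correlogram half width relative to DMSO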
# Outline: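 Primary cortex (rat), MEA, DIV 13/15; compound 0.03-40 uM; 40 min pre + 40 min post at 37 C; spike threshold 8x rms; wells need ≥10 active electrodes; endpoint = % change in cross-correlogram HWHM vs baseline, DMSO negative control.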
# [18] = CCTE_Shafer_MEA_acute_synchrony_index: CCTE's Neural Acute Assay for Synchrony, Shafer Lab (AID 2284027);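 also: network synchrony index of spontaneous spiking in primary rat cortical neurons on MEAs; fitted for loss of signal so actives lower synchrony relative to DMSO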
# Outline: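 Rat cortical cultures, DIV 13/15; spikes detected at 8x rms noise, 300-5000 Hz band-pass. Compound 0.03-40 uM, ≥3 wells; 40-min pre- and post-exposure recordings, 37 C. Readout: % change in synchrony index; loss-of-signal fit vs DMSO.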
# [19] = CCTE_Shafer_MEA_dev_per_burst_spike_percent: CCTE's Neural Network Formation Assay for Percent of Spikes in a Burst, Shafer Lab (AID 2284032);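 also: fitted as a decrease in burst spike percentage below DMSO baseline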
# Outline: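 Value is trapezoidal AUC over recordings on days 5, 7, 9 and 12 of the well-mean fraction of spikes falling in single-electrode bursts; rat cortical cultures exposed continuously from plating, treatment renewed DIV 5 and 9, fitted downward against DMSO.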
# [20] = CCTE_Shafer_MEA_dev_active_electrodes_number: CCTE's Neural Network Formation Assay for Number of Active Electrodes, Shafer Lab (AID 2284040; active = hit-call score of the fitted dose curve at least 0.9, where 1 is the maximum;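 also: potency for loss of active electrodes versus DMSO so lower counts are hits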)
# Outline: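 Developing rat cortical networks on MEAs, exposed DIV 0–12. Value is the AUC of active-electrode counts (≥5 spikes/min) from days 5, 7, 9, 12, relative to DMSO.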
# [21] = CCTE_Shafer_MEA_dev_per_burst_interspike_interval: CCTE's Neural Network Formation Assay for Burst Interspike Interval, Shafer Lab (AID 2284044);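 also: potency for a decrease of within-burst interspike interval below DMSO level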
# Outline: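 Developmental network-formation MEA in primary rat cortical cultures with exposure spanning days 0–12. Within-burst ISI is averaged per well and integrated across recording days by area under the curve, with DMSO as negative control baseline.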
# [22] = CCTE_Shafer_MEA_dev_burst_duration_mean: CCTE's Neural Network Formation Assay for Mean Burst Duration, Shafer Lab (AID 2284045)
# Outline: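 Network-formation assay in primary rat cortical neurons; treatment spans twelve days of development. Mean burst duration per well is integrated by trapezoidal AUC and fitted in the loss-of-signal direction against DMSO baseline.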
# [23] = CCTE_Shafer_MEA_dev_interburst_interval_mean: CCTE's Neural Network Formation Assay for Mean Interburst Interval, Shafer Lab (AID 2284046);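 also: well-mean interburst interval of bursting electrodes as AUC over four recording days; curve fitted for decrease in interburst interval relative to DMSO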
# Outline: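 Developing rat cortical networks on 48-well MEAs receive compound from the day of plating. Burst intervals from each active electrode are averaged per well, and AUC over the recording days is fitted in the negative direction against DMSO.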
# [24] = CCTE_Shafer_MEA_dev_inter_network_spike_interval_mean: CCTE's Neural Network Formation Assay for Mean Inter-network Spike Interval, Shafer Lab (AID 2284047)
# Outline: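 Rat cortical cultures, 1.5 x 10^5 cells/well on 48-well MEA plates; continuous exposure days 0–12, medium and compound refreshed DIV 5, 9. Mean time between consecutive network-spike peaks; AUC across DIV 5/7/9/12; DMSO baseline, negative fitting direction.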
# [25] = CCTE_Shafer_MEA_dev_network_spike_number: CCTE's Neural Network Formation Assay for Number of Network Spikes, Shafer Lab (AID 2284048);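 also: synchronized bursts across electrodes counted on days 5 7 9 12 and integrated as AUC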
# Outline: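 Extracellular recordings from 16-electrode wells track network formation in rat cortical cultures under continuous treatment from plating. The endpoint is network spike number, expressed as AUC across DIV 5–12 relative to DMSO vehicle.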
# [26] = CCTE_Shafer_MEA_dev_network_spike_peak: CCTE's Neural Network Formation Assay for Mean Number of Electrodes in Network Spike, Shafer Lab (AID 2284049);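 also: fitted for loss of signal meaning fewer electrodes in network spikes than DMSO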
# Outline: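 Continuous 12-day exposure of rat cortical cultures, starting at plating, on MEA plates. Endpoint: electrodes participating in network-spike peaks, AUC across DIV 5–12, DMSO as negative control.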
# [27] = CCTE_Shafer_MEA_dev_spike_duration_mean: CCTE's Neural Network Formation Assay for Mean Spike Duration, Shafer Lab (AID 2284051);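 also: mean network spike duration pooled as area under curve over DIV 5 to 12 recordings; potency for a decrease in mean network spike duration versus DMSO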
# Outline: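 Readout is the average length of network spikes, clustered firing across electrodes, summed over DIV 5, 7, 9 and 12 as area under the curve. Neurons from rat cortex developed networks on MEA plates under continuous 12-day exposure.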
# [28] = CCTE_Shafer_MEA_dev_network_spike_duration_std: CCTE's Neural Network Formation Assay for Standard Deviation of Network Spike Duration, Shafer Lab (AID 2284052);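 also: area under curve of spike duration SD across recording days 5 to 12; hits are decreases in network spike duration SD versus DMSO vehicle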
# Outline: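 Read-out is the trapezoidal area-under-the-curve across recordings made on days 5, 7, 9 and 12, fitted in the negative direction against DMSO baseline. Neurons were primary rat cortical cells treated from day 0, with treatment renewed at each feed.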
# [29] = CCTE_Shafer_MEA_dev_per_network_spike_spike_number_mean: CCTE's Neural Network Formation Assay for Mean Number of Spikes in a Network Spike, Shafer Lab (AID 2284053)
# Outline: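 Continuous twelve-day exposure of developing rat cortical networks grown over 16 microelectrodes per well; spontaneous firing is captured at four time points, and the per-network-spike spike number is integrated over development by trapezoidal AUC.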
# [30] = CCTE_Shafer_MEA_dev_per_network_spike_spike_percent: CCTE's Neural Network Formation Assay for Percent of Spikes in a Network Spike, Shafer Lab (AID 2284054)
# Outline: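 Developing networks of rat cortical neurons are dosed at day 0 and recorded extracellularly four times up to day 12. The endpoint is the area under the curve of percent spikes in network spikes, fitted in the negative direction relative to DMSO.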
# [31] = CCTE_Shafer_MEA_dev_AB: CCTE's Alamar Blue Assay for Cytotoxicity in the Neural Network Formation Assay, Shafer Lab (AID 2284083; active = hit-call score of the fitted dose curve at least 0.9, where 1 is the maximum;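 also: resazurin reduction fluorescence as viability of cultured neurons; twelve days of exposure from plating with re-dosing on DIV 5 and 9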)
# Outline: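 Fluorescent resazurin reduction serves as the viability read-out, with DMSO as negative control and baseline. Cells were primary rat cortical neurons grown on MEA plates and dosed from day 0 to day 12, treatment renewed on DIV 5 and 9.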
# [32] = CCTE_Shafer_MEA_acute_LDH: CCTE's Lactate Dehydrogenase Assay for Cytotoxicity in the Neural Acute Assay, Shafer Lab (AID 2284086; active = hit-call score of the fitted dose curve at least 0.9, where 1 is the maximum;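 also: active means LDH release rises above DMSO vehicle level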)
# Outline: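 LDH absorbance at 490 nm in medium taken right after 40-min compound exposure; rat primary cortical neuron networks on MEA plates, days post-plating 13 or 15. Increase over DMSO baseline scored as cytotoxicity.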
# [33] = CCTE_Shafer_MEA_dev_mutual_information_norm: CCTE's Neural Network Formation Assay for Mutual Information Normalization, Shafer Lab (AID 2284091)
# Outline: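 Exposure of primary rat cortical neurons began at plating and ran to DIV 12, with full media and treatment renewal after DIV 5 and 9 recordings. Mutual information AUC (DIV 5–12) was analysed for loss versus DMSO.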
# [34] = CCTE_Shafer_MEA_dev_correlation_coefficient_mean: CCTE's Neural Network Formation Assay for Mean Correlation Coefficient, Shafer Lab (AID 2284093);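 also: well mean pairwise spike train correlation integrated as AUC over recording days 5 to 12; potency fitted for loss of correlation relative to DMSO vehicle wells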
# Outline: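 Read-out: well-mean correlation coefficient of spike trains between electrode pairs, collapsed over four recording days as trapezoidal area-under-the-curve. Developing rat cortical neuron networks grown on MEAs received test chemical continuously from plating.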
smiles,measurement,setting,value
O=C1CC2(CCCC2)CC(=O)N1CCCCN1CCN(c2ncccn2)CC1,outcome,[1],inactive
same,outcome,[2],inactive
same,outcome,[3],inactive
same,outcome,[4],inactive
same,outcome,[5],inactive
same,outcome,[6],inactive
same,outcome,[7],inactive
same,outcome,[8],inactive
same,outcome,[9],inactive
same,outcome,[10],inactive
same,outcome,[11],inactive
same,AC50,[12],1.01 µM (active)
same,outcome,[13],inactive
same,AC50,[14],2.98 µM (active)
same,outcome,[15],inactive
same,outcome,[16],inactive
same,outcome,[17],inactive
same,outcome,[18],inactive
same,AC50,[19],15 µM (active)
same,AC50,[20],9.97 µM (active)
same,AC50,[21],2.98 µM (active)
same,outcome,[22],inactive
same,outcome,[23],inactive
same,outcome,[24],inactive
same,outcome,[25],inactive
same,AC50,[26],15 µM (active)
same,AC50,[27],15 µM (active)
same,outcome,[28],inactive
same,AC50,[29],21.6 µM (active)
same,outcome,[30],inactive
same,AC50,[31],15 µM (active)
same,outcome,[32],inactive
same,outcome,[33],inactive
same,AC50,[34],25 µM (active)
